# According to the supplement of paper PMC5662767:
# Where “and” joins values, the source holds several entries; their conditions need not be identical. Equal entries are not always repeated. Structures can show the parent of a compound that is named as a salt.
# Tested on: Drosophila S2 cl14 SmoIP sensor cells
# Assay: normalized SmoIP GFP fluorescence (untreated unstimulated = 0%, untreated Hh-stimulated = 100%); higher = more Smo activation sensor fluorescence
# Settings: compound concentration: 2 uM, 24 h
# [1] = stimulation: Hh conditioned medium (+Hh)
# [2] = stimulation: mock conditioned medium (-Hh)
# 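Also: flow cytometry read-out as median GFP intensity of gated cells, compounds added 30 min before Hh-conditioned or mock medium, mock-treated cells serving as unstimulated baseline.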
Compound,normalized SmoIP GFP fluorescence [1],normalized SmoIP GFP fluorescence [2]
Nc1nc(N)nc(-c2cc(Cl)ccc2Cl)n1 [Irsogladine-maleate],140%,-3.9%
CC(=O)N1CCN(CCOc2ccc(C3CCN(C4=Nn5c(nnc5C(F)(F)F)CC4)CC3)cc2)CC1,192%,15%
COc1ccc(NS(=O)(=O)c2sc3ccc(Cl)cc3c2C)cc1N1CCNCC1,108%,2.86%
COCC(=O)NC/C=C/c1ccc2ncnc(Nc3ccc(Oc4ccc(C)nc4)c(C)c3)c2c1,71.1%,2.43%
Nc1ncnc2c1c(-c1cnc3[nH]ccc3c1)nn2C1CCCC1,50.6%,-17.9%
Cc1cc(C(C)Nc2ccccc2)c2nc(N3CCOCC3)cc(=O)n2c1 (stereo not drawn),126%,-0.265%
CCCc1cc(C)[nH]c(=O)c1CNC(=O)c1cc(-c2ccc(N3CCN(C(C)C)CC3)nc2)cc2c1cnn2C(C)C,116%,5.7%
C[C@H](NC(=O)[C@@H](O)c1cc(F)cc(F)c1)C(=O)N[C@@H]1C(=O)N(C)c2ccccc2-c2ccccc21,145%,9.98%
CC(=O)O[C@H]1CC[C@@]2(C)C(=CCC3C2CC[C@]2(C)C(c4cccnc4)=CCC32)C1 (stereo partly drawn) [Abiraterone-Acetate-CB7630],106%,-12.7%
Nc1ccn([C@H]2CC[C@@H](CO)O2)c(=O)n1 [Zalcitabine],114%,-12.4%
COc1cc(OC)c2c(=O)[nH]c(-c3cc(C)c(OCCO)c(C)c3)nc2c1,112%,-3.16%
N=C(N)NC(=N)NCCc1ccccc1 [Phenformin-hydrochloride],151%,-9.04%
O=P(O)(O)C(O)(Cn1ccnc1)P(=O)(O)O [Zoledronic-Acid],98.3%,-5.54%
Nc1ccccc1NC(=O)c1ccc(CNc2nccc(-c3cccnc3)n2)cc1 [MGCD0103(Mocetinostat)],214%,9%
CN(C)CC(=O)Nc1ccc2[nH]c(=O)c3ccccc3c2c1,113%,-1.97%
C[C@@H]1COC(Nc2ccc3ncnc(Nc4ccc(OCc5nccs5)c(Cl)c4)c3c2)=N1,108%,-17.2%
CC(C)c1cc(C(=O)N2Cc3ccc(CN4CCN(C)CC4)cc3C2)c(O)cc1O,107%,13.8%

Compound,normalized SmoIP GFP fluorescence [1],normalized SmoIP GFP fluorescence [2]
CCc1c(O)cc(O)c(C(=O)c2ccc(OCCN3CCOCC3)c(OC)c2)c1CC(=O)N(CCOC)CCOC,121%,-12.4%
CCCS(=O)(=O)Nc1ccc(F)c(C(=O)c2c[nH]c3ncc(-c4ccc(Cl)cc4)cc23)c1F,91.2%,3.72%
O=C(c1ccc(F)cc1)N1CCC[C@H](c2nc(-c3ccc(F)cc3)no2)C1,156%,-7.78%
CN1CCC[C@@H]1Cc1c[nH]c2ccc(CCS(=O)(=O)c3ccccc3)cc12 [eletriptan-hydrobromide],106%,-2.71%
COC(=O)C1=C(C)NC(C)=C(C(=O)OC(C)C)C1c1cccc2nonc12 (stereo not drawn) [Isradipine(Dynacirc)],112%,3.72%
NCC(=O)Nc1ccc(-n2nc(C(F)(F)F)cc2-c2ccc3c(ccc4ccccc43)c2)cc1,100%,0.812%
O=C(O)C1(Cc2cccc(Nc3nccs3)n2)CCC(Oc2cccc(Cl)c2F)CC1 (stereo not drawn),179%,24.4%
O=C(COc1ccc(Cl)cc1)NC1CCC(NC(=O)COc2ccc(Cl)cc2)CC1 (stereo not drawn) [isrib-trans-isomer],109%,7.06%
O=C(c1ccc(Nc2nccc(-c3cc4ccccc4s3)n2)cc1)N1CCC(N2CCCC2)CC1,106%,1.1%
CCC(=O)N1CCN(c2ccc(-n3c(=O)ccc4cnc5ccc(-c6cnc7ccccc7c6)cc5c43)cc2C(F)(F)F)CC1 [torin-1],46.9%,-12.5%
CC(C)N(CCCNC(=O)Nc1ccc(C(C)(C)C)cc1)C[C@H]1O[C@@H](n2ccc3c(N)ncnc32)[C@H](O)[C@@H]1O,106% and 111%,-4.13% and -1.12%
CCOc1cc2ncc(C#N)c(Nc3ccc(OCc4ccccn4)c(Cl)c3)c2cc1NC(=O)/C=C/CN(C)C [Neratinib(HKI-272)],105%,-15.6%
C[C@@H]1CCN(C(=O)CC#N)C[C@@H]1N(C)c1ncnc2[nH]ccc12,105%,-0.889%
O=C1NC(=O)/C(=C/c2ccc3nccc(-c4ccncc4)c3c2)S1,175%,2.43%
O=C(O)C(O)Cc1ccc(O)c(O)c1 (stereo not drawn) [Sodium-Danshensu],93.6%,-2.82%
COCC[n+]1c2c(n(Cc3cnccn3)c1C)C(=O)c1ccccc1C2=O,101%,-12.7%
CCOC(=O)c1ccc(N2NC(=O)C(=Cc3ccc([N+](=O)[O-])o3)C2=O)cc1,119%,8.94%
